tested on: TGFBR2; settings: concentration: 1 μM,replicates: in singlicate; n = 1
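Also: KINOMEscan kinase panel screen.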

`OCCn1cc(-c2cnc3nnn(Cc4ccc5ncccc5c4)c3n2)cn1` and `C[C@@H](Oc1cc(-n2cnc3cc(-c4cnn(C)c4)ccc32)sc1C(N)=O)c1ccccc1Cl` [GSK580432] are the same in “%Inh” value: 0% for the first, 0% for the second.

Compared with `CC(=O)Nc1nc2cnc(Nc3cc(NC(=O)c4cccc(CC(C)(C)C#N)c4)ccc3C)nc2s1`, `CNC(=O)c1ccccc1Nc1nc(Nc2cccc(CS(C)(=O)=O)c2)ncc1C.O=CO` [GSK1520489] is higher in “%Inh” value: 0% for the first, 37% for the second.

Compared with `CCNCC(Cc1ccccc1)NC(=O)c1cc(Br)c(-c2ccnc3[nH]ccc23)s1.Cl.Cl` (stereo not shown) [GSK1383280], `CC(C)c1nc(-c2cccc(NS(=O)(=O)c3ccccc3)c2)c(-c2ccnc(Nc3ccc4c(c3)CN(C)CC4)n2)s1` [GSK1649598] is higher in “%Inh” value: 0% for the first, 94.8% for the second.

`N#Cc1cccc(C(=O)NC2CCN(c3ccnc(Nc4ccc(F)cc4)n3)C2)c1` (stereo not shown) [GSK1379708] and `CC(C(=O)NC1CCN(c2ccnc(Nc3ccc(F)cc3)n2)C1)c1ccc(Cl)cc1` (stereo not shown) [GSK1379713] are the same in “%Inh” value: 0% for the first, 0% for the second.

Compared with `CN1CCN(CCCNc2nccc(-c3c(-c4ccc(F)cc4)nn4cc(C(N)=O)ccc34)n2)CC1` [GW622475], `CSc1nccc(-c2c(-c3ccc(F)cc3)ncn2CCCN2CCOCC2)n1.Cl` [SB-217146] is lower in “%Inh” value: 77% for the first, 0% for the second.

`O=C(Nc1n[nH]c2cc(-c3ccco3)ccc12)C1CC1` [SB-737447] and `Nc1nccc(-c2ccc3c(N)n[nH]c3c2)n1` [GSK1034945] are the same in “%Inh” value: 0% for the first, 0% for the second.

First: CCOC(=O)N1CCC(n2cnc(-c3ccc(F)cc3)c2-c2ccnc(N)n2)CC1 [SB-219952]
Second: CCN1CCN(CCCC(=O)Nc2n[nH]c3nc(-c4ccc(O)cc4)c(Br)cc23)CC1 [SB-731579]
The “%Inh” value of the first is higher: 10% for the first, 0% for the second.

`COc1cc2ncn(-c3cc(OCC4CCCCC4)c(C(N)=O)s3)c2cc1OC` [GSK204559] and `COC(=O)c1cccc(NC(=O)NC2CCN(c3ccnc(Nc4cc(OC)c(OC)c(OC)c4)n3)C2)c1` (stereo not shown) [GSK1379767] are the same in “%Inh” value: 0% for the first, 0% for the second.

`CCn1c(-c2nonc2N)nc2cncc(Br)c21` [SB-738004] and `CCn1c(-c2nonc2N)nc2cncc(CNC3CCNCC3)c21.Cl` [SB-747651] are the same in “%Inh” value: 0% for the first, 0% for the second.

First: Cn1ccc2ncnc(Oc3ccc(NC(=O)Nc4cccc(C(F)(F)F)c4)c(F)c3)c21
Second: Cn1ccc2ncnc(Oc3ccc(NC(=O)Nc4cccc(C(F)(F)F)c4)c(Cl)c3)c21
The “%Inh” value of the first is higher: 19% for the first, 0% for the second.

Going from `Cc1cccc(-c2nc(Nc3ccncc3)c3sccc3n2)n1` [GW869641] to `Cc1cccc2c(-c3ccncc3)c(-c3ccc(F)cc3)nn12.Cl` [GW461487], the “%Inh” value falls from 95.6% to 0%.

First: Cn1cc(-c2cccc3c(N)c(C(N)=O)nnc23)cn1
Second: NC(=O)c1ccc(-c2cc3ncnc(SCC(=O)O)c3s2)cc1
The “%Inh” value of the first is lower: 16% for the first, 40% for the second.

Compared with `Cn1ccc2ncnc(Oc3ccc(NC(=O)Nc4cc(C(C)(C)C)on4)c(Cl)c3)c21`, `COC(=O)Nc1nc2cc(Oc3ccc(NC(=O)Nc4cc(C(F)(F)F)ccc4Cl)cc3)ccc2[nH]1.Cl` [GW697465] is higher in “%Inh” value: 0% for the first, 6% for the second.

Compared with `Cc1n[nH]c2cc(Nc3ccnc(Nc4cccc(CN5CCOCC5)c4)n3)ccc12` [GW682569], `Cc1ccc(Nc2ccnc(Nc3ccc4c(c3)CS(=O)(=O)C4)n2)cc1O.Cl` [GW579362] is higher in “%Inh” value: 84% for the first, 99.4% for the second.

`CS(=O)(=O)c1cccc(CNc2nc(Nc3ccc4c(c3)[C@@H]3C[C@@H]4CNC3=O)ncc2C(F)(F)F)c1` and `CN(c1cccc(CNc2nc(Nc3ccc4c(c3)CC(=O)N4)ncc2C(F)(F)F)c1)S(C)(=O)=O` are the same in “%Inh” value: 0% for the first, 0% for the second.

`Cc1ccc(C(=O)Nc2ccc(Oc3ccc4nc(NC(=O)C5CC5)cn4c3)c(F)c2)c(=O)n1-c1ccccc1` and `COc1cc2c(Nc3ccc(NC(=O)c4ccccc4)cc3)ncnc2cc1OCCCN1CCOCC1` [GSK301329] are the same in “%Inh” value: 0% for the first, 0% for the second.

Compared with `CC(=O)Nc1ccc(-c2cc3ncnc(SCC(=O)O)c3s2)cc1`, `O=C(Nc1cccc(C(F)(F)F)c1)c1cccc(Oc2ccc3nccn3n2)c1` is lower in “%Inh” value: 46% for the first, 0% for the second.

`c1ccc(Oc2ccc(Nc3ccnc4ccc(-c5ccccn5)cc34)cc2)cc1` [GW407034] and `O=C(Nc1cccc(Oc2ccc3nccn3n2)c1)Nc1cccc(C(F)(F)F)c1` are the same in “%Inh” value: 0% for the first, 0% for the second.

`C[C@@H]1CNc2c(sc3ccc4nc(-c5ccncc5)ccc4c23)C(=O)N1` was tested, and the “%Inh” value was 48%.
